Test [1] concerns the target T1, Serine/threonine-protein kinase 17A (Homo sapiens) (UniProt Q9UEE5).
T1 sequence (whole entry): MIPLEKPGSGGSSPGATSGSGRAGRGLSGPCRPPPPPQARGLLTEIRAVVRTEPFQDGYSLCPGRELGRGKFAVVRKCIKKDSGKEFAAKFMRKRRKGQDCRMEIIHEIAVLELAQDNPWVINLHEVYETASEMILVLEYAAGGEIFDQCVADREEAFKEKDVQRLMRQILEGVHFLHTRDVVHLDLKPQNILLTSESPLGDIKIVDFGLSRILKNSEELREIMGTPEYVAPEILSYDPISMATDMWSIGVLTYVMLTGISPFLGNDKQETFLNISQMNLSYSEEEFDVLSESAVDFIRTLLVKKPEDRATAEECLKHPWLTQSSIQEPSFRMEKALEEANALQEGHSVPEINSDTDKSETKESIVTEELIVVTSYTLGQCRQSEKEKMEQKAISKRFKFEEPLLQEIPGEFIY
The conditions noted are these: at 1 µM.

For test [2], the target named is T1, Serine/threonine-protein kinase 17A (Homo sapiens). The conditions noted are these: at 10 µM.
For test [3], the target named is T2, Dual specificity tyrosine-phosphorylation-regulated kinase 2 (Homo sapiens) (UniProt Q92630).
T2 sequence (whole entry): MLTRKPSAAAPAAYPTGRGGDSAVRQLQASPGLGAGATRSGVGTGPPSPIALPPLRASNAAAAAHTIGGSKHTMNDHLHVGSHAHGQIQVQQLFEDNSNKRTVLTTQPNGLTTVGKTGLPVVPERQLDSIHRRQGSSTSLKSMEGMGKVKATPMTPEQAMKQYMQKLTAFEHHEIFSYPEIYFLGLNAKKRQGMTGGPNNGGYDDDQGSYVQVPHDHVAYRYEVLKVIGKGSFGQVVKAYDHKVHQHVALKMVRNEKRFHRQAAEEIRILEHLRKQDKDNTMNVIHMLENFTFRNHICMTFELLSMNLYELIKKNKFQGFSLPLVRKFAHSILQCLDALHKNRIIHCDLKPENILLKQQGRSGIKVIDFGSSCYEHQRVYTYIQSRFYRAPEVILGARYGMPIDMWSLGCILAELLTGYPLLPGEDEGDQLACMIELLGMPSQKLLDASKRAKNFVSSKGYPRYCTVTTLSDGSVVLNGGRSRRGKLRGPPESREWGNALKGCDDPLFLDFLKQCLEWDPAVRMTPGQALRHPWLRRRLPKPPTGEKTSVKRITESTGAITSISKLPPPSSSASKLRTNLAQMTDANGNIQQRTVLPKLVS
The note with it: at 1 µM.

The target of test [4] is T2, Dual specificity tyrosine-phosphorylation-regulated kinase 2 (Homo sapiens). The note with it: at 10 µM.
Test [5] concerns the target T3, Ephrin type-A receptor 1 (Homo sapiens) (UniProt P21709).
T3 sequence (whole entry): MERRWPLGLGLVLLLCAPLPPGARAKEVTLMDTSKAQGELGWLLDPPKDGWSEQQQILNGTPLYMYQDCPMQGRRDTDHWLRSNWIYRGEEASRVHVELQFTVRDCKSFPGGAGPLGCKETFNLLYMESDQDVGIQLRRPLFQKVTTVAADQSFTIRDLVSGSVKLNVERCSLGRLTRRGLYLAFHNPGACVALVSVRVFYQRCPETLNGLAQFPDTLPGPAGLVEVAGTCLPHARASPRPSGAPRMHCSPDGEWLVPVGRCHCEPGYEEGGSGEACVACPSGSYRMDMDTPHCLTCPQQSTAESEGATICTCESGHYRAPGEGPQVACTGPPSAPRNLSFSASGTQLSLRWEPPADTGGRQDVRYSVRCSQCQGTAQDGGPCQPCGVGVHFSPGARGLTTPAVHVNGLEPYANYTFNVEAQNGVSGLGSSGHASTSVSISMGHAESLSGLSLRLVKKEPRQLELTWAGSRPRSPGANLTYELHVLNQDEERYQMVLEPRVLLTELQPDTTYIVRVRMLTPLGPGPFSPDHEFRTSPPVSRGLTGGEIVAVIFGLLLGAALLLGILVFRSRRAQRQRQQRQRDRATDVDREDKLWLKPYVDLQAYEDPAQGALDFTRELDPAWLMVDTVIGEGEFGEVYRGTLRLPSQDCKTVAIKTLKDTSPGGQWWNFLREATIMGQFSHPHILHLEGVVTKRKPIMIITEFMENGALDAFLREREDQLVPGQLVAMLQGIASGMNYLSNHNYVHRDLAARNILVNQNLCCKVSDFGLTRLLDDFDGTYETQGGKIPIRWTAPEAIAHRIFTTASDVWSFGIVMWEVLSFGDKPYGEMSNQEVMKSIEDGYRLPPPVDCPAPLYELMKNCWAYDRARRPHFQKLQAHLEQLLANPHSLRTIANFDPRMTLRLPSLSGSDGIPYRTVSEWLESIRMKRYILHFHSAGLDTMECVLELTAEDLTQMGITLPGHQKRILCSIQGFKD
The conditions noted are these: at 1 µM.

Test [6] concerns the target T3, Ephrin type-A receptor 1 (Homo sapiens). The note with it: at 10 µM.
Test [7] addresses Ephrin type-A receptor 2 (Homo sapiens) (UniProt P29317). The note with it: at 1 µM.
Test [8] has the same target. The note with it: at 10 µM.
Test [9] concerns the target T4, Ephrin type-A receptor 3 (Homo sapiens) (UniProt P29320).
T4 sequence (whole entry): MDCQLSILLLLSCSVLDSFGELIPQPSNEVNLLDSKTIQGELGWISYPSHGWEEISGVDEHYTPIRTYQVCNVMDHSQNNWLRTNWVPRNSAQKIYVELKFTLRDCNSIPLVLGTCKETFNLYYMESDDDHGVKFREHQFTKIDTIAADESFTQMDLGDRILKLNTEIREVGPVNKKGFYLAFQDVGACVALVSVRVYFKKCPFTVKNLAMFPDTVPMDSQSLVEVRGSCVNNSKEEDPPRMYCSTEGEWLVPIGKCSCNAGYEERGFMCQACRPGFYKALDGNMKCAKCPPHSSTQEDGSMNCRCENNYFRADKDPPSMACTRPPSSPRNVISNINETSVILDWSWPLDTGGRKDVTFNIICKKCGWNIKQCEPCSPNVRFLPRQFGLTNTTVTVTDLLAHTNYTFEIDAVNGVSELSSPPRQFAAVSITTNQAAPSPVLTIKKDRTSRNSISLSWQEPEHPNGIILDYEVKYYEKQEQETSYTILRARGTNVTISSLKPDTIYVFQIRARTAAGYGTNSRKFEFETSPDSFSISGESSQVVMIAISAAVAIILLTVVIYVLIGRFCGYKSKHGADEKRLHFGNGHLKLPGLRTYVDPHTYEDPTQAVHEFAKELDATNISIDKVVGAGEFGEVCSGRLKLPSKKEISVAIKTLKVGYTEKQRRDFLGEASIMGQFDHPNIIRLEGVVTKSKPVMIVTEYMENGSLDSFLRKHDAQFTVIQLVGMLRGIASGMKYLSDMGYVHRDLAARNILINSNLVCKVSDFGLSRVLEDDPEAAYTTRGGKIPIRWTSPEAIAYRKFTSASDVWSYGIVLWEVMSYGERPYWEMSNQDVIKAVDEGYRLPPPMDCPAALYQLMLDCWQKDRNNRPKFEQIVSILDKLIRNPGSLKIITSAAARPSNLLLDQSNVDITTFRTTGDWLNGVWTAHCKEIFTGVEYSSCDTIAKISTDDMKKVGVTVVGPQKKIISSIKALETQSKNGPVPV
The conditions noted are these: at 1 µM.

Test [10] addresses T4, Ephrin type-A receptor 3 (Homo sapiens). The note with it: at 10 µM.
For test [11], the target named is Ephrin type-A receptor 4 (Homo sapiens) (UniProt P54764). The note with it: at 1 µM.
Chain of Ephrin type-A receptor 4 (Homo sapiens) (P54764 whole entry): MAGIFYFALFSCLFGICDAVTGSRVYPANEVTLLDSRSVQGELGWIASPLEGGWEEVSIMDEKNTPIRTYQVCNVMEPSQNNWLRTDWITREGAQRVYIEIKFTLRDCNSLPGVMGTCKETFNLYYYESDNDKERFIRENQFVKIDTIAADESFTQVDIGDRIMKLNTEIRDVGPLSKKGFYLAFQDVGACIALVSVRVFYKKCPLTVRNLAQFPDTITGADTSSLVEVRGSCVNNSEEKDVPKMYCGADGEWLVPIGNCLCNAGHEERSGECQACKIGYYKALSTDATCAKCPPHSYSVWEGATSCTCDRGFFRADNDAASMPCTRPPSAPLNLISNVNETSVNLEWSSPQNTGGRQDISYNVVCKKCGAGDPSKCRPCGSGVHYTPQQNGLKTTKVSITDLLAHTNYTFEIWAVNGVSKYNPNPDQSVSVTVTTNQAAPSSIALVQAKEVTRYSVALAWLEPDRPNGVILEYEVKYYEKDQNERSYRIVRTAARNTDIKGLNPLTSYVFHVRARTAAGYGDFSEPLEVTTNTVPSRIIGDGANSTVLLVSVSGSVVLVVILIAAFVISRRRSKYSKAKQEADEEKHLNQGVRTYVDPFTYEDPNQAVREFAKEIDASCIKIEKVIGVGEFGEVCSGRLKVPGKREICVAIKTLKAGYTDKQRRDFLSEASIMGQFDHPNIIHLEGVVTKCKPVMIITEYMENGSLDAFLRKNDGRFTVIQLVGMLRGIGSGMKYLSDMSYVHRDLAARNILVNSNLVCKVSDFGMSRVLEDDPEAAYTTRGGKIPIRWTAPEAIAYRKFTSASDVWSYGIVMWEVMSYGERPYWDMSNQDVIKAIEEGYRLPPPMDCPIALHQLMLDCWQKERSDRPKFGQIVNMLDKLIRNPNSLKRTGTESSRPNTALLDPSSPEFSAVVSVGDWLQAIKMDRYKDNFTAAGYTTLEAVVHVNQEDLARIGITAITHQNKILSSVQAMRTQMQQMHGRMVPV
For test [12] the target is unchanged. The conditions noted are these: at 10 µM.
Test [13] has as its target Ephrin type-A receptor 5 (Homo sapiens) (UniProt P54756). The conditions noted are these: at 1 µM.
Test [14] has the same target. The note with it: at 10 µM.
The target of test [15] is Ephrin type-A receptor 7 (Homo sapiens) (UniProt Q15375). The note with it: at 1 µM.
Chain of Ephrin type-A receptor 7 (Homo sapiens) (Q15375 28-998 limits assumed): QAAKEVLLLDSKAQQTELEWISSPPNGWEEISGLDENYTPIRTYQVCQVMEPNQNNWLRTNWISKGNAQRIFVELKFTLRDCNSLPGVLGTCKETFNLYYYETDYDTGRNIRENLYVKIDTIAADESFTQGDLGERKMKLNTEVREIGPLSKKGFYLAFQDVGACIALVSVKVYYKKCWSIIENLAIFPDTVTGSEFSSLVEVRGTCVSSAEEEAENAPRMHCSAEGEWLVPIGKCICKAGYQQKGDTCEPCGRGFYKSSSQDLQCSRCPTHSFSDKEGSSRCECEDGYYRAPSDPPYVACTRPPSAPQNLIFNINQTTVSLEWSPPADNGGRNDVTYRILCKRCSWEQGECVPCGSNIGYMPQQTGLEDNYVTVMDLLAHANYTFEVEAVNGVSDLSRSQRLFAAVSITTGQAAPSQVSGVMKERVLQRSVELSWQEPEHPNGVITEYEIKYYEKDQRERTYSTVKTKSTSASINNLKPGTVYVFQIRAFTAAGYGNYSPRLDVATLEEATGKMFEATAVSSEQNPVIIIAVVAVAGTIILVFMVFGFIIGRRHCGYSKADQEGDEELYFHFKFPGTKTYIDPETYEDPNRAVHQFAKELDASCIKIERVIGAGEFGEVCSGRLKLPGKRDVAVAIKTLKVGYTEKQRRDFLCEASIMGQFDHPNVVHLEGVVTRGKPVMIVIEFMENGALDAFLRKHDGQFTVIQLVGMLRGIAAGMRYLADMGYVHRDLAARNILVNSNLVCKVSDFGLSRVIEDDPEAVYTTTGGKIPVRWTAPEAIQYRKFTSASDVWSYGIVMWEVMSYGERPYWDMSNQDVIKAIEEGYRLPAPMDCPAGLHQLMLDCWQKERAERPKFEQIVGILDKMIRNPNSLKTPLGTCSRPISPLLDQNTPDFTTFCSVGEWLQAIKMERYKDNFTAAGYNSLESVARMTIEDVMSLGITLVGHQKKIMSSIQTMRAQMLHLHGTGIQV
Test [16] has the same target. The conditions noted are these: at 10 µM.
The target in test [17] is T5, Ephrin type-A receptor 8 (Homo sapiens) (UniProt P29322).
T5 sequence (whole entry): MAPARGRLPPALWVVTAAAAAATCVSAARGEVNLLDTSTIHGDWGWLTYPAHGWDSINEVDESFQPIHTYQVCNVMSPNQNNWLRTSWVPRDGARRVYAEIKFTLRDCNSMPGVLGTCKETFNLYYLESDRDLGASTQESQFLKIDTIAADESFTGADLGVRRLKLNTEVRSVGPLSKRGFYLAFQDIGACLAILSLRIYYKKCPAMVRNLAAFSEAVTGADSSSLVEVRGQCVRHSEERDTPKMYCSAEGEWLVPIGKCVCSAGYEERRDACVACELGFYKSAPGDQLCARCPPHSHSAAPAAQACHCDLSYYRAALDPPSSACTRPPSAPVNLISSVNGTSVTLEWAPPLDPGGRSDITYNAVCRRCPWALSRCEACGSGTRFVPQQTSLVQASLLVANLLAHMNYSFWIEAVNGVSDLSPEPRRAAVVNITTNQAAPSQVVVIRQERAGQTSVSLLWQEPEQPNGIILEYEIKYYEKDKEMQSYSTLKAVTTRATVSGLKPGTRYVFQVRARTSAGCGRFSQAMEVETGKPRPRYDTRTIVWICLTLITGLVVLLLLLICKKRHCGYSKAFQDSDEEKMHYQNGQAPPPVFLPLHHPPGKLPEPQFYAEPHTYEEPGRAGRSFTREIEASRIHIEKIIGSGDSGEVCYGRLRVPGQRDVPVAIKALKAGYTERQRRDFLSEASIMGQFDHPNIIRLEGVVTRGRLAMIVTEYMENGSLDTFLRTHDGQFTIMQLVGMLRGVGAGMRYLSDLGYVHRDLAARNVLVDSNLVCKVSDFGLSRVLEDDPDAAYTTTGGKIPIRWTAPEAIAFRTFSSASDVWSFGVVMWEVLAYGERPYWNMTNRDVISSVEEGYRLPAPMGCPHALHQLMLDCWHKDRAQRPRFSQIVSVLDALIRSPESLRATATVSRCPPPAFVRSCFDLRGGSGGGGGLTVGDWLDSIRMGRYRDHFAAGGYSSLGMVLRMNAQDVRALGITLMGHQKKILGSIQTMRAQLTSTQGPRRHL
The note with it: at 1 µM.

Test [18] has as its target T5, Ephrin type-A receptor 8 (Homo sapiens). The conditions noted are these: at 10 µM.
Test [19] addresses T6, Ephrin type-B receptor 1 (Homo sapiens) (UniProt P54762).
T6 sequence (whole entry): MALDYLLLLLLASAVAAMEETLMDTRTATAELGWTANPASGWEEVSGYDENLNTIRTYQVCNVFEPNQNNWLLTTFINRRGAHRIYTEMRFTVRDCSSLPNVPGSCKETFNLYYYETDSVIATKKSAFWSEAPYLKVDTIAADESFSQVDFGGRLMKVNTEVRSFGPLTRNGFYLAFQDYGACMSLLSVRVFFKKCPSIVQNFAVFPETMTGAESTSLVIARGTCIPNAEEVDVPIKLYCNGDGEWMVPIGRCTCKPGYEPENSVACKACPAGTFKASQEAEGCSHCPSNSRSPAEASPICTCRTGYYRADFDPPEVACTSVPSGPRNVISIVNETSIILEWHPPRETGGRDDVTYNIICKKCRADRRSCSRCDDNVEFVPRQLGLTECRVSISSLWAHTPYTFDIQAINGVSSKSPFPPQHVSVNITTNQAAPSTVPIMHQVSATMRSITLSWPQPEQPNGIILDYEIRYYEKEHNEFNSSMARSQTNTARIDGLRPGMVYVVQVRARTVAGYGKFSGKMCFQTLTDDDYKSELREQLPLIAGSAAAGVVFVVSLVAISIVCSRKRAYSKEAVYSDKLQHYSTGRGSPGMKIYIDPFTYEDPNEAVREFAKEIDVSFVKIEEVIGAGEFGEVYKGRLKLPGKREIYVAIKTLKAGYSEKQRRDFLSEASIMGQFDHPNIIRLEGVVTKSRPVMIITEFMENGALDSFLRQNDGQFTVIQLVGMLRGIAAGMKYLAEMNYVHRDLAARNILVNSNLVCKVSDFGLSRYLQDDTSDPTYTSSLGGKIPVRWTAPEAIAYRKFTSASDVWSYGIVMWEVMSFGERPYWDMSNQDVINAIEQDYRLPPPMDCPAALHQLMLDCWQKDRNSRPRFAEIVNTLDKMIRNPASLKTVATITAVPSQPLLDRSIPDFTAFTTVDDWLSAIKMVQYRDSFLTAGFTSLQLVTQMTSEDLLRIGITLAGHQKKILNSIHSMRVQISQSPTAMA
The note with it: at 1 µM.

Chain of Ephrin type-A receptor 5 (Homo sapiens) (P54756 whole entry): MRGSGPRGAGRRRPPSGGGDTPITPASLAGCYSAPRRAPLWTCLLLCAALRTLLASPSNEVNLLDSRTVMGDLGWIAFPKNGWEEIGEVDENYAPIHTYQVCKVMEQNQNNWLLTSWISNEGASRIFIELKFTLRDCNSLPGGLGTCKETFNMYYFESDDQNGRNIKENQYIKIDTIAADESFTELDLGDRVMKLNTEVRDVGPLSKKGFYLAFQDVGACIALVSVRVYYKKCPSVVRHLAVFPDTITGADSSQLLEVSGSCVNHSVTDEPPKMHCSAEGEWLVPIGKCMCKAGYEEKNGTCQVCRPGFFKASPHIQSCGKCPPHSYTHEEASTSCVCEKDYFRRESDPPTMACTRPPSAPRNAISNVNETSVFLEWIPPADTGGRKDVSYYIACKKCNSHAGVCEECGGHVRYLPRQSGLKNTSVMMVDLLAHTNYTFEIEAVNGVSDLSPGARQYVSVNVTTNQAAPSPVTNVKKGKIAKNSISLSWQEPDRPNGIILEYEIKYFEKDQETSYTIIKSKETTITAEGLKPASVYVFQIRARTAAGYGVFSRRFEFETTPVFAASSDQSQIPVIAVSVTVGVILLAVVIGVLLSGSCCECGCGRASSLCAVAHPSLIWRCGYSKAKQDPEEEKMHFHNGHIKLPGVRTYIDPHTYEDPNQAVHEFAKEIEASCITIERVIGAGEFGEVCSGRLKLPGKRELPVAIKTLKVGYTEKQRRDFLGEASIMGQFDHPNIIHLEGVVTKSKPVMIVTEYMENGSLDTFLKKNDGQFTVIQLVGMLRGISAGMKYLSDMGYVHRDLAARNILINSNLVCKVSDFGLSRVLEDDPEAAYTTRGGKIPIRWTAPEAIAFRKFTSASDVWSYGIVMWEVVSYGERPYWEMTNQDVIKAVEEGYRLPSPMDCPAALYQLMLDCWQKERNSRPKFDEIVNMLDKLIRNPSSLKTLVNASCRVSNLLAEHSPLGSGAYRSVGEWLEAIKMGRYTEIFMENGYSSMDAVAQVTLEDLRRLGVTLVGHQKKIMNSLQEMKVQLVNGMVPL
Chain of Ephrin type-A receptor 2 (Homo sapiens) (P29317 whole entry): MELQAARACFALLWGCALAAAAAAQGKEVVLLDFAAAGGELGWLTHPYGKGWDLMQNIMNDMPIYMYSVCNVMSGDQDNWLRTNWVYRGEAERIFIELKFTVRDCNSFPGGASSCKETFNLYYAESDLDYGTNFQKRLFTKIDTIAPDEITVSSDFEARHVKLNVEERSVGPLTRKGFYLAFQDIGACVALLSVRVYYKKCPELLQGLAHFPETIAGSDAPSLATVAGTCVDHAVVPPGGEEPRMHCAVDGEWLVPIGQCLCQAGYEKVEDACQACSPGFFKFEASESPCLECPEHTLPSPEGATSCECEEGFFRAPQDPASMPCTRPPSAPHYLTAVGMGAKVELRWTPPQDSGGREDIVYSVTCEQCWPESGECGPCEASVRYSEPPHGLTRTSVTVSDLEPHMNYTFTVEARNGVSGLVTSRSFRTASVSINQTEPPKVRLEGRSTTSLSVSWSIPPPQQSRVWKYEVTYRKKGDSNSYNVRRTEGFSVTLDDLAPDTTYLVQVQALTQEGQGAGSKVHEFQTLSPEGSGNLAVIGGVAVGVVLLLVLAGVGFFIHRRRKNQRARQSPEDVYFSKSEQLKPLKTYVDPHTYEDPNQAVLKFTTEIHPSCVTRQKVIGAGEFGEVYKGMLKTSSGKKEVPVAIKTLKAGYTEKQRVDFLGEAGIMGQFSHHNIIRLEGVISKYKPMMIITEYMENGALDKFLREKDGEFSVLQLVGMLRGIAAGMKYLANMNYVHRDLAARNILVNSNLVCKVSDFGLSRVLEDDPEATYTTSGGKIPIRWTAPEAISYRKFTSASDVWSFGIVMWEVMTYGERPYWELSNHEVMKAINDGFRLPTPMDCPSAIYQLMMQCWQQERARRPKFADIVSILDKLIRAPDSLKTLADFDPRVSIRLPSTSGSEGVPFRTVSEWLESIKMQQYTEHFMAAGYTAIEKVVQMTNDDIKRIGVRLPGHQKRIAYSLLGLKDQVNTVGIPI

For `C[S+]([O-])c1ccc(-c2nc(-c3ccc(F)cc3)c(-c3ccncc3)[nH]2)cc1` (stereo unspecified), the residual activity in test [1] came out at 123%; in [2], 103%; in [3] it was 115%; in test [4] it was 98%; in test [5] it was 90%; in [6] it was 26%. Besides, the residual activity in test [7] came out at 95%; in test [8], 62%; in [9] it was 105%; in test [10], 86%; in test [11] it was 110%; in test [12] it was 80%. The residual activity in [13] is 96%; in test [14], 48%; in [15] it was 102%; in [16] it was 65%; in test [17], 91%; in [18] it was 43%. The residual activity in test [19] came to 106%.
Regarding `N/C(=N\[N+](=O)[O-])N/N=C\c1ccc(-c2cccc([N+](=O)[O-])c2)o1`, the residual activity came out at 76% in [1]; 87% in test [2]; 90% in [3]; 95% in [4]; 97% in test [6]; 97% in test [9]. For the same compound, the residual activity in [10] stood at 79%.

For the origin of these results see ChEMBL document CHEMBL2218924, “A broad activity screen in support of a chemogenomic map for kinase signalling research and drug discovery” (Biochem J, 2013).
